ELG1 genotox: qHTS screen for small molecules that induce genotoxicity in human embryonic kidney (HEK293T) cells expressing luciferase-tagged ELG1; hit rate 1.3% among 330,000; Potency, µM (series often up to 46 µM), most hits filed as activators; HEK293T ELG1-luciferase reporter, luminescence, 16 h; AID 504466, 2011; note: nearly all actives have a fitted effect of over 60% in size
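Quantitative HTS format in 1536-well plates. HEK293T ELG1-luciferase reporter cells receive test compound and are incubated 16 hr at 37 °C, 5% CO2; ONE-Glo added, 30 min room temperature, then luminescence read.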
SMN2 splice up: qHTS Assay for Enhancers of SMN2 Splice Variant Expression. HEK293 SMN2-luciferase splicing reporter, luminescence, 30-36 h. Potency, µM (series often up to 46.1 µM), most hits filed as activators. hit rate 2.8% among 210,000. AID 1458, 2008; note: nearly all actives have a fitted effect of over 55% in size
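HEK293 cells carry an SMN2 […]–luciferase reporter in which exon 7 inclusion puts luciferase in frame. Cells were plated 10-12 h before compound addition, then incubated 30-36 h at 37C. ONE-Glo luminescence was read; sodium butyrate at 4.5 mM final served as control.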
KinaseGlo FLuc: Counterscreen for Luciferase (Kinase-Glo TM) Inhibition. hit rate 0.28% among 200,000. Kinase-Glo luciferase, ATP luminescence, 8 min. Luciferin 4-monooxygenase (Photuris pensylvanica), Q27757. Potency, µM (series often up to 38.3 µM), usual class: inhibitors; note: nearly all actives have a fitted effect of over 60% in size
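Substrate mix (final 50 mM imidazole pH 7.2, 50 mM KCl, 7 mM MgCl2, 10 uM ATP, 0.01% Tween 20, 0.05% BSA) plus pin-tool compound, then Kinase-Glo detection mix; 8 min ambient, luminescence read.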
NPC1 promoter act: qHTS Assay for NPC1 Promoter Activators. Huh7 NPC1 promoter luciferase reporter, 24 h. Potency, µM (series often up to 9.22 µM), actives largely listed as activators. hit rate 2.4% among 320,000; note: nearly all actives have a fitted effect of over 60% in size
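Quantitative HTS used a cell-based reporter: Huh7 cells stably bearing the NPC1 promoter upstream of luciferase were treated with compounds for 24 h, and promoter activation was read as luminescence.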
FLuc counter: qHTS profiling assay for firefly luciferase inhibitor/activator using purifed enzyme and Km concentrations of substrates (counterscreen for miR-21 project); Luciferin 4-monooxygenase (Photinus pyralis), P08659; purified FLuc, Km substrates, luminescence inhibition; Potency, µM (series often up to 57.5 µM), actives largely listed as inhibitors; hit rate 6.9% among 360,000; note: nearly all actives have a fitted effect of over 55% in size
Target sequence (P08659 whole entry, looked up): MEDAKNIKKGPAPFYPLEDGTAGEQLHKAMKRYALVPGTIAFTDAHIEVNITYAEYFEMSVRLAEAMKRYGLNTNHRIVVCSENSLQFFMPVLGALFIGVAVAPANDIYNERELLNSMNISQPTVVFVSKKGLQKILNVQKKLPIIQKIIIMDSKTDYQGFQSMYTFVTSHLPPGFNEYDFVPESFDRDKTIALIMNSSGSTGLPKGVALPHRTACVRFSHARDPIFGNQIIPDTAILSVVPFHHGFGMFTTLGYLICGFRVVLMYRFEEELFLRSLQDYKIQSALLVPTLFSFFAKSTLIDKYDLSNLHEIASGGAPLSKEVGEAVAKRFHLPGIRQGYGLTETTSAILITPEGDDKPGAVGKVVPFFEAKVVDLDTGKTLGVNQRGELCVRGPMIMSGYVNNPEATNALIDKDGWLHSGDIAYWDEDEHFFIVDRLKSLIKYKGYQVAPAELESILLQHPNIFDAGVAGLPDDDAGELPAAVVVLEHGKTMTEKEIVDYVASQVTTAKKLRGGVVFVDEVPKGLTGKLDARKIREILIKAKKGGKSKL
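Biochemical qHTS of compounds, final roughly 60 µM downward over six points, against 10 nM purified firefly luciferase using Km concentrations of substrates (10 uM D-luciferin, 10 uM ATP) in Tris acetate pH 7.5 buffer; luminescence output.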
Rab9 promoter act: qHTS Assay for Rab9 Promoter Activators. Huh7 Rab9 promoter-luciferase reporter, luminescence, 24 h. Potency, µM (top dose mostly 9.22 µM), hits mostly activators. hit rate 2.8% among 320,000; note: nearly all actives have a fitted effect of over 60% in size
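Huh7 reporter line, Rab9 promoter upstream of luciferase. Compound exposure 24 h at 37 °C in reduced-serum medium with 10% FBS. Read-out: luminescence.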
Hits are given with their value; [ ] = dose if it differs, or a comment. This is a sample that favours compounds with a hit; in the whole collection about 7.4% have one here. Calls come from the whole dose curve; as a rule, active = well fitted curve in the direction sought with a large enough effect; inconclusive = small, poorly fitted or top-dose-only effect, or another doubt; inactive = no such curve, though single readings can be large; an effect the other way counts as inactive or inconclusive.

Screening COc1ccc(/C=N/NC(=O)Nc2nonc2N)cc1 returned ELG1 genotox inconclusive, SMN2 splice up 10µM, KinaseGlo FLuc inactive, NPC1 promoter act inactive, FLuc counter inconclusive and Rab9 promoter act inactive.
CCOC(=O)c1snc(C(=O)NC2CCCCC2)c1N was read as ELG1 genotox 8.2µM, KinaseGlo FLuc inactive, NPC1 promoter act inconclusive, FLuc counter 13µM and Rab9 promoter act 3.5µM.
Screening O=C(Nc1c(C(=O)N2CCN(c3ccccc3)CC2)oc2ccccc12)c1ccco1 returned FLuc counter inactive.
Screening O=C(OCC(=O)N1CCN(C(=O)c2ccco2)CC1)c1cc(=O)c2ccccc2o1 returned ELG1 genotox inactive, SMN2 splice up inactive, KinaseGlo FLuc inactive, NPC1 promoter act inactive, FLuc counter inactive and Rab9 promoter act inactive.
`O=C(O)c1cccc(Nc2nc(Nc3ccccc3)nc(N3CCCC3)n2)c1` gave ELG1 genotox inactive, SMN2 splice up inactive, KinaseGlo FLuc inactive, NPC1 promoter act 3.2µM, FLuc counter inconclusive and Rab9 promoter act inconclusive.
For O=C(/C=C/c1ccccc1)N1CCC[C@H]1CO the results were ELG1 genotox inactive, SMN2 splice up inactive, KinaseGlo FLuc inactive, NPC1 promoter act inactive, FLuc counter inactive and Rab9 promoter act inactive.
`O=C(Nc1sc2c(c1C(=O)O)CCCCC2)c1ccccc1` gave ELG1 genotox inactive, KinaseGlo FLuc inconclusive, NPC1 promoter act 2.82µM, FLuc counter 4.78µM and Rab9 promoter act 0.891µM.
`COc1ccc(S(=O)(=O)N2CCN(CC(O)COc3ccc(CC#N)cc3)CC2)cc1OC` (configuration not stated) gave ELG1 genotox inactive, NPC1 promoter act inactive, FLuc counter inactive and Rab9 promoter act inactive.
`CC(C)Cn1nc(NC(=O)c2cccs2)c2cc3ccccc3nc21` gave ELG1 genotox inactive, NPC1 promoter act inactive, FLuc counter inconclusive and Rab9 promoter act inactive.
For N#Cc1ccc(/C=C(\C(=O)C(=O)O)c2ccc3ccccc3n2)cc1 the results were ELG1 genotox inconclusive, NPC1 promoter act inactive, FLuc counter inconclusive and Rab9 promoter act inconclusive.
For O=C(/C=C/c1ccc2c(c1)OCO2)c1ccc(F)cc1 the results were ELG1 genotox inactive, SMN2 splice up inactive, KinaseGlo FLuc inactive, NPC1 promoter act inactive, FLuc counter 4.3µM and Rab9 promoter act inactive.
Screening Cn1nc(-c2ccc(N3CCOCC3)c(NS(=O)(=O)c3ccccc3)c2)c2ccccc2c1=O returned ELG1 genotox 13µM, SMN2 splice up inconclusive, KinaseGlo FLuc inactive, NPC1 promoter act inactive, FLuc counter inactive and Rab9 promoter act inactive.
Screening CCOC(=O)N1CCN(Cc2nc3cc(NC(=O)C(C)C)ccc3n2C(C)C)CC1 returned FLuc counter inactive.
`CCOC(=O)C1CCCN(C(=O)c2cc(Nc3ccc(OC)c(OC)c3)nc3ccccc23)C1` (configuration not stated) gave ELG1 genotox inactive, SMN2 splice up inactive, KinaseGlo FLuc inactive, NPC1 promoter act inactive, FLuc counter 11µM and Rab9 promoter act inactive.
Cc1c(C(=O)NNc2cc(=O)n(C)c(=O)n2C)cccc1[N+](=O)[O-] was read as ELG1 genotox inactive, NPC1 promoter act inactive, FLuc counter inactive and Rab9 promoter act inactive.
Screening O=C(Nc1ccc(-c2csc(-c3ccccc3)n2)cc1)c1ccccc1 returned ELG1 genotox inactive, SMN2 splice up inactive, KinaseGlo FLuc inactive, NPC1 promoter act inactive, FLuc counter inactive and Rab9 promoter act inactive.
COc1ccc(/C=N/NC2=NCCCCC2)c(OC)c1 was read as ELG1 genotox inactive, SMN2 splice up inconclusive, KinaseGlo FLuc inactive, NPC1 promoter act inactive, FLuc counter 16.9µM and Rab9 promoter act inactive.
O=C(NCc1cccc(F)c1)c1cccc(NC(=O)c2nsc3ccccc23)c1 was read as FLuc counter 8.5µM.
Screening CC1Cc2ccccc2N1C(=O)COC(=O)c1ccc(N(C)C)cc1 (configuration not stated) returned ELG1 genotox inactive, NPC1 promoter act inactive and Rab9 promoter act inactive.
Cc1ccc2cccc(NC(=O)c3ccc(-c4cccc([N+](=O)[O-])c4)o3)c2n1 was read as SMN2 splice up inactive and FLuc counter inactive.
COc1ccc(CSc2nc3ccncc3n2CC(=O)Nc2cc(C)cc(C)c2)cc1 was read as SMN2 splice up inconclusive and FLuc counter 2.39µM.
Screening Cc1ccc(NC(=O)Nc2ccc3c(c2)CCC3)cc1 returned ELG1 genotox inconclusive, NPC1 promoter act 2µM, FLuc counter inconclusive and Rab9 promoter act 2µM.
`Cc1ccc(NC(=O)c2ccc3c(c2)NC(=O)CS3)nc1` gave ELG1 genotox 9.2µM, NPC1 promoter act inconclusive, FLuc counter inconclusive and Rab9 promoter act inconclusive.
`Cc1c(CC(=O)O)c(=O)oc2cc(OCc3ccc(Br)cc3)ccc12` gave ELG1 genotox inactive, NPC1 promoter act inactive, FLuc counter 11µM and Rab9 promoter act inactive.
`CCCn1c2ccccc2c2cnn(CC(=O)Nc3cc(OC)c(OC)c(OC)c3)c(=O)c21` gave FLuc counter inactive.
CC(C)C1N=C2c3ccccc3N=C(SCC(=O)NCc3ccccc3Cl)N2C1=O (configuration not stated) was read as FLuc counter inactive.
`O=C(CON1C(=O)c2ccccc2C1=O)c1ccccc1` gave SMN2 splice up inactive[9.22 µM] and KinaseGlo FLuc inactive[7.66 µM].
`Nc1c(-c2ccc(Cl)cc2)cnn1-c1cccc(C(F)(F)F)c1` gave ELG1 genotox inactive, SMN2 splice up inactive, KinaseGlo FLuc inactive, NPC1 promoter act inconclusive, FLuc counter inconclusive and Rab9 promoter act inconclusive.
COC(=O)C1=C(C)NC(C)=C(C(=O)OC)C1/C=C/c1ccccc1 was read as ELG1 genotox 16µM, SMN2 splice up inactive, KinaseGlo FLuc inactive, NPC1 promoter act inactive, FLuc counter inactive and Rab9 promoter act inactive.
O=C(CCCc1ccccc1)c1ccccc1 was read as ELG1 genotox inconclusive, NPC1 promoter act 1.6µM, FLuc counter 0.76µM and Rab9 promoter act 1.4µM.
For NNc1nc(-c2ccccc2Cl)nc2ccccc12 the results were ELG1 genotox inactive, NPC1 promoter act inactive, FLuc counter inactive and Rab9 promoter act inactive.
CC(=O)Oc1ccc2c(=O)c(-c3ccccc3)coc2c1 was read as ELG1 genotox inactive, SMN2 splice up 25.1µM, KinaseGlo FLuc inactive, NPC1 promoter act inconclusive, FLuc counter 13.5µM and Rab9 promoter act inconclusive.
Screening Cc1ccc(SCC(=O)NC(=O)NCc2ccco2)cc1C returned ELG1 genotox inactive, SMN2 splice up inactive, KinaseGlo FLuc inactive, NPC1 promoter act inactive, FLuc counter inactive and Rab9 promoter act inactive.

Bioassay records as filed in PubChem.
